# Test results: article PMC5540273 (PLoS ONE, 2017)
# Tests used:
# Settings in all cases: concentration: 1 μM, replicates: in singlicate; n = 1
# [1] = system: FGR
# [2] = system: FLT1
# [3] = system: FLT3-autoinhibited
# [4] = system: FLT3
# [5] = system: FLT4
# [6] = system: FRK
# [7] = system: FYN
# [8] = system: GAK
# [9] = system: T1, GCN2(Kin.Dom.2,S808G)
# T1 construct: gene EIF2AK4
# [10] = system: GRK1
# 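Further: KINOMEscan kinase panel screen.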
Structure (SMILES),%Inh [1] [%],%Inh [2] [%],%Inh [3] [%],%Inh [4] [%],%Inh [5] [%],%Inh [6] [%],%Inh [7] [%],%Inh [8] [%],%Inh [9] [%],%Inh [10] [%]
O=C(Nc1n[nH]c2cc(-c3ccccc3F)ccc12)C1CC1 [SB-733371],14,29,0,38,0,0,0,0,0,12
Nc1nc(N)c2nc(-c3ccccc3)[nH]c2n1 [SKF-12778],30,18,7,8,22,8,0,30,23,5
CCCC(=O)Nc1n[nH]c2ncc(-c3cccc4ccccc34)cc12 [SB-642057],10,10,5,0,1,0,42,0,0,0
Nc1ncnc2c1ncn2-c1cccc(F)c1 [SKF-97560],0,22,35,47,19,0,0,1,0,10
Cc1cccc(-c2cc(-c3c[nH]nc3-c3ccccn3)ccn2)c1 [GW679395],36,13,0,0,0,15,16,82,0,3
COc1cc2nccc(Nc3ccc(OCc4ccc(NC(C)=O)cc4)cc3)c2cc1OC.Cl [GW440135],29,83,0,73,92.4,7,1,7,4,22
O=C(Nc1ccc2c(c1)OCO2)NC1CCN(c2ccnc(NCc3ccc(F)cc3)n2)CC1 [GSK1379859],9,15,0,0,9,0,31,4,1,0
FC(F)(F)c1ccc(-c2ncn(CCCN3CCOCC3)c2-c2ccncc2)cc1 [SB-217780],11,22,23,14,2,12,10,0,8,12
COc1cc2ncn(-c3cc(OCc4ccncc4Br)c(C(N)=O)s3)c2cc1OC [GW854278],20,0,22,26,68,8,0,58,0,0
COC(=O)c1c(-c2ccccc2)c2cc(Br)ccc2c(=O)n1Cc1ccc(S(C)(=O)=O)cc1,13,0,0,9,1,1,0,9,0,0
Cc1nn2c(=O)cc(N3CCOCC3)nc2n1Cc1cccc(Cl)c1Cl [GSK2342769],24,27,9,0,34,0,0,1,3,3
COc1ccc(-c2coc3ccc(-c4nnc(SCc5cccc(C#N)c5)o4)cc23)cc1,0,0,10,13,0,0,5,12,0,9
Cc1ccc(-c2ccc3c(ccc4sc5c(c43)NC[C@@H](C)N=C5N(C)C)n2)cn1,1,1,0,0,0,0,0,0,0,0
Nc1ncnc2c1ncn2-c1cccc2ccccc12 [SKF-97184],6,0,0,0,10,0,0,0,0,31
CCC(=O)c1c(-c2ccccc2)c2cc(Cl)ccc2c(=O)n1Cc1cc(S(C)(=O)=O)n(CC(F)F)n1,0,0,0,0,0,0,0,0,0,12
Nc1n[nH]c2ncc(-c3ccccc3)cc12 [SB-517081],28,7,49,72,0,15,26,70,52,0
CCc1ccc(-c2ccc3c(c2)-c2nn(C)cc2S(=O)(=O)N3C)cc1,0,0,0,30,0,0,5,0,9,12
Nc1n[nH]c2nnc(-c3ccccc3)c(-c3ccccc3)c12 [GW554060],7,20,0,8,0,5,2,1,8,0
Nc1ncnc2c1ncn2-c1ccc(Cl)cc1 [AH2635],18,39,1,46,9,0,12,7,0,0
CCS(=O)(=O)c1ccc(OC)c(Nc2ncc(-c3ccc(F)cc3)o2)c1.Cl [GW591947],0,26,0,0,6,0,9,0,16,0
CCC(=O)c1c(-c2ccccc2)c2cc(Cl)ccc2c(=O)n1Cc1cc(S(C)(=O)=O)n(CC(N)=O)n1,0,0,0,0,0,0,0,0,0,24
CCS(=O)c1ccc(-c2coc3ccc(-c4nnc(C)o4)cc23)cc1 (stereo not drawn),0,0,0,0,0,5,0,0,0,5
Cc1cccc(-c2nc(Nc3ccc4c(cnn4C)c3)c3ccccc3n2)n1 [GW876731],0,0,0,9,0,13,9,19,12,1

Structure (SMILES),%Inh [1] [%],%Inh [2] [%],%Inh [3] [%],%Inh [4] [%],%Inh [5] [%],%Inh [6] [%],%Inh [7] [%],%Inh [8] [%],%Inh [9] [%],%Inh [10] [%]
Cc1cc(Nc2nc(-c3cccc(C)n3)nc3ccccc23)ccn1 [GW872411],0,0,0,7,0,0,0,0,0,13
CCC(=O)c1c(-c2ccccc2)c2cc(Cl)ccc2c(=O)n1Cc1cc(S(C)(=O)=O)n(CCC(C)(C)O)n1,11,29,2,0,15,13,10,8,0,8
O=C1NC(=O)C(c2ccccc2)=C1Nc1cccc(O)c1 [SB-390534],0,2,5,26,0,0,0,11,0,13
COc1cc(Nc2nccc(N3CCC(NC(=O)C4COc5ccccc5O4)C3)n2)cc(OC)c1OC (stereo not drawn) [GSK1379761],33,23,0,37,25,3,29,37,0,0
COc1cc2ncn(-c3cc(OCCCc4ccccc4)c(C(N)=O)s3)c2cc1OC [GSK205189],21,23,0,5,0,0,24,66,0,5
CCc1nc(-c2cccc(C)c2)c(-c2ccncc2)s1,19,13,0,0,0,9,0,49,3,25
O=C(NCc1cccs1)c1cc(C(=O)c2c(Cl)cccc2Cl)c[nH]1 [GW823670],7,2,0,2,2,0,0,0,8,0
CN(C)c1cc(-c2ccc3c(N)n[nH]c3c2)nc(N)n1 [GSK2219329],19,20,0,0,19,0,11,0,0,0
COc1ccc(Nc2nccc(N3CCC(NS(=O)(=O)c4ccc(NC(C)=O)cc4)C3)n2)cc1 (stereo not drawn) [GSK1379729],26,26,27,29,26,16,15,9,14,9
COc1ccc(-n2cnc3c(N)ncnc32)cc1 [SKF-97236],0,24,34,83,22,0,25,27,0,0
Cc1ccc(Oc2ccc(Nc3ncnc4cc[nH]c34)cc2C)cn1,29,92.5,23,3,0,12,0,10,0,9
Cn1c(=O)c(F)c(Nc2ccc(I)cc2F)c2c(=O)n(OC[C@H](O)CO)cnc21,32,0,0,0,10,0,14,11,0,9
COc1cccc(-n2cnc3c(N)ncnc32)c1 [SKF-97416],0,0,9,28,0,0,0,26,8,24
O=C(Nc1n[nH]c2nc(-c3ccccc3)c(Br)cc12)C1CC1 [SB-708998],8,25,8,1,26,0,26,11,0,0
Cc1ccccc1COc1cc(-n2cnc3cc(Cl)ccc32)sc1C(N)=O [GW813349],9,5,3,8,10,0,0,1,0,13
COC(=O)c1c(-c2ccccc2)c2cc(Br)ccc2c(=O)n1Cc1ccc(NC(=O)CCC(=O)O)cc1,8,0,0,6,9,8,0,0,0,0
COc1ccc(-c2cc3c(C)nc(N)nc3n([C@H]3CC[C@H](OCCO)CC3)c2=O)cn1,14,11,0,0,0,0,0,0,0,0
COc1cc(Nc2ccnc3ccc(C(F)(F)F)cc23)cc(OC)c1OC [GW577382],30,9,0,0,3,19,30,86,9,17
CC(C)(C)c1ccc(C(=O)Nc2cn3cc(-c4ccccc4)ccc3n2)cc1,0,0,0,35,0,10,0,0,8,25
Cc1nnc(-c2ccc3ncn(-c4ccc(S(C)=O)cc4)c3c2)o1 (stereo not drawn),18,8,0,8,0,0,8,2,19,11
COc1cc2nccc(Nc3cccc(Oc4ccccc4)c3)c2cc1OC.Cl [GW284543],25,24,10,6,38,0,36,0,0,0
CCn1c(-c2ccoc2)nc2cnccc21 [SB-733887],10,9,65,0,10,0,47,0,0,0
COc1ccc(-c2cc3c(C)nc(N)nc3n([C@H]3CC[C@H](O)CC3)c2=O)cn1,0,0,0,0,0,0,0,0,0,0

Structure (SMILES),%Inh [1] [%],%Inh [2] [%],%Inh [3] [%],%Inh [4] [%],%Inh [5] [%],%Inh [6] [%],%Inh [7] [%],%Inh [8] [%],%Inh [9] [%],%Inh [10] [%]
COc1cc2ncn(-c3cc(OCc4ccncc4)c(C(N)=O)s3)c2cc1OC [GSK336313],28,19,0,0,17,0,35,17,0,0
Fc1cccc(CSc2nnc(-c3ccc4c(c3)CCO4)o2)c1,0,0,23,0,15,15,3,3,4,7
O=C(Nc1n[nH]c2nc(-c3ccccc3)c(Cl)cc12)C1CC1 [SB-734909],13,9,16,2,0,0,0,0,0,37
Cl.c1ccc(Cn2cnc3cc(Nc4ncnc5ccccc45)ccc32)cc1 [GW272142],23,16,0,0,3,0,10,0,0,0
CCC(=O)c1c(-c2ccccc2)c2cc(Cl)ccc2c(=O)n1Cc1cc(C(=O)NC2CC2)n(C)n1,20,0,0,0,1,8,0,1,0,0
CN1C(=O)C(Nc2ccccc2)=C(c2ccccc2)C1=O [SB-300079],0,0,0,0,0,0,0,0,6,26
Cc1nc(N(C)[C@H]2CN(C(=O)CC#N)CC[C@H]2C)c2cc[nH]c2n1,6,0,0,5,15,0,2,0,0,0
Cc1nnc(-c2ccc(C)c(-c3ccc(C(=O)O)cc3)c2)o1 [GW608005],12,20,4,0,12,0,10,5,0,0
COc1cc(OC)cc(-c2cc3cnc(N)nc3nc2NC(=O)NC(C)(C)C)c1,0,38,0,0,73,0,1,0,3,13
Cl.NS(=O)(=O)c1cccc(Nc2cc(-c3ccc(F)cc3)n[nH]2)c1 [GW824645],0,0,77,88,0,0,0,0,0,23
COC(=O)c1c(-c2ccccc2)c2cc(C)ccc2c(=O)n1Cc1ccccc1,2,0,13,0,0,0,0,0,0,0
CCCNC(=O)Nc1ccc(Oc2ncnc3ccn(C)c23)cc1,0,0,2,45,10,0,1,3,10,24
CN1C(=O)C(Nc2cc(Cl)c(O)c(Cl)c2)=C(c2ccc(Cl)cc2)C1=O [SB-404321],0,0,0,0,0,0,0,0,6,0
OCCCNc1nccc(-c2c(-c3cccc(C(F)(F)F)c3)nn3cc(C(F)(F)F)ccc23)n1 [GW630813],16,24,0,0,12,0,0,8,0,100
CCC(=O)c1c(-c2ccccc2)c2cc(Cl)ccc2c(=O)n1Cc1ccc(C(=O)O)cc1,0,0,4,0,0,0,0,0,12,0
COc1cccc(C2=C(N(C)c3ccccc3)C(=O)NC2=O)c1 [SB-334865],13,16,0,0,0,5,13,0,0,5
C[C@@H]1CC[C@H](C(=O)NC2CCCCC2)CN1c1cc(-c2ccc3c(N)n[nH]c3c2)nc(N)n1 [GSK2291363],27,35,9,9,14,19,21,17,0,0
O=C(NCCNc1ccnc(Nc2ccc(F)cc2)n1)Nc1ccc2c(c1)OCO2 [GSK1379882],0,0,12,0,9,0,34,14,0,0
CCn1c(-c2nonc2N)nc2ccccc21 [SB-693162/GW549034],0,0,52,20,0,0,0,0,24,46
COc1cc2ncn(-c3cc(OCc4ccc(S(C)(=O)=O)cc4)c(C(N)=O)s3)c2cc1OC [GW869979],0,0,14,4,15,0,0,7,0,10
O=c1cc(N2CCOCC2)nc2n(Cc3ccc(F)c(Cl)c3)ccn12 [GSK2297099],25,10,2,0,0,0,56,1,2,0
Cc1c(Cn2c(C)nn3c(=O)cc(N4CCO[C@H](C)C4)nc23)cccc1C(F)(F)F [GSK2373690],0,22,0,0,0,35,14,52,3,0
COc1cccc(C2=C(Nc3cccc(C(=O)O)c3)C(=O)NC2=O)c1 [SB-390770],14,13,5,0,25,2,29,21,0,14
